Drawing on article PMC11062922 (Nature Chemical Biology, 2023), this text covers potency estimated from few doses for ten compounds.

Design in all cases: species or system human, MV4-11 + K-562 + COLO205 + SK-N-BE2 + OVCAR-8
In one assay the test system is ADRBK1. The note with it: read-out: apparent Kd, n = 1.
The subject of a further assay is AKT2. The note with it: read-out: apparent Kd, n = 1.
In another assay the test system is EIF2AK1. The note with it: read-out: apparent Kd; compound concentrations:100 nM and 1000 nM (sheet 'Samples'); n = 1.
A further assay concerns GSK3A. The note with it: read-out: apparent Kd; compound concentrations:100 nM and 1000 nM (sheet 'Samples'); n = 1.
A further assay relates to GSK3B. Particulars: read-out: apparent Kd; compound concentrations:100 nM and 1000 nM (sheet 'Samples'); n = 1.
The test system of another assay is PIM2. Particulars: read-out: apparent Kd; compound concentrations:100 nM and 1000 nM (sheet 'Samples'); n = 1.
Another assay deals with PRKAG1. Particulars: read-out: apparent Kd; compound concentrations:100 nM and 1000 nM (sheet 'Samples'); n = 1.
The test system of a further assay is TAOK1. The note with it: read-out: apparent Kd; compound concentrations:100 nM and 1000 nM (sheet 'Samples'); n = 1.
The subject of a further assay is ADK. Particulars: read-out: apparent Kd, compound concentrations: 100 nM and 1000 nM (sheet 'Samples'), n = 1.
The next assay deals with COX5A. The note with it: read-out: apparent Kd, n = 1.
Another assay has as its system AKT1. Particulars: read-out: apparent Kd, compound concentrations: 100 nM and 1000 nM (sheet 'Samples'), n = 1.
In another assay the test system is MAP2K1. The note with it: read-out: apparent Kd; compound concentrations: 100 nM and 1000 nM (sheet 'Samples'), CATDS: 9.8973729248026707E-2; n = 1.
In a further assay the test system is MAP2K2. Particulars: read-out: apparent Kd, compound concentrations: 100 nM and 1000 nM (sheet 'Samples'), n = 1.
For a further assay, the system named is NCL. The note with it: read-out: apparent Kd; compound concentrations: 100 nM and 1000 nM (sheet 'Samples'), CATDS: 0.116162101404393; n = 1.
The subject of a further assay is PIK3C3. Particulars: read-out: apparent Kd, compound concentrations: 100 nM and 1000 nM (sheet 'Samples'), n = 1.
For a further assay, the system named is PIK3CB. Particulars: read-out: apparent Kd; compound concentrations: 100 nM and 1000 nM (sheet 'Samples'), CATDS: 0.13740958062808101; n = 1.
The test system of another assay is PYGL. Particulars: read-out: apparent Kd; compound concentrations: 100 nM and 1000 nM (sheet 'Samples'), CATDS: 9.7642966529981307E-2; n = 1.
The test system of a further assay is TAOK3. Particulars: read-out: apparent Kd; compound concentrations: 100 nM and 1000 nM (sheet 'Samples'), CATDS: 0.106339903242866; n = 1.
The next assay concerns CDC42. The note with it: read-out: apparent Kd; compound concentrations: 100 nM and 1000 nM (sheet 'Samples'), CATDS: 0.22290293584535001; n = 1.
The next assay has as its system DCTPP1. The note with it: read-out: apparent Kd; compound concentrations: 100 nM and 1000 nM (sheet 'Samples'), CATDS: 0.21946869965493901; n = 1.
The test system of a further assay is T1, DJA1.
T1 construct: gene DNAJA1
Particulars: read-out: apparent Kd; compound concentrations: 100 nM and 1000 nM (sheet 'Samples'), CATDS: 0.217792726025238; n = 1.

The test system of a further assay is IRAK4. The note with it: read-out: apparent Kd; compound concentrations: 100 nM and 1000 nM (sheet 'Samples'), CATDS: 0.188463756574588; n = 1.
For the next assay, the system named is FLT3. Particulars: read-out: apparent Kd; compound concentrations: 100 nM and 1000 nM (sheet 'Samples'), CATDS: 0.87351473919373701; n = 1.
A further assay relates to NNT. The note with it: read-out: apparent Kd, n = 1.
Another assay has as its system PDGFRB. The note with it: read-out: apparent Kd; compound concentrations: 100 nM and 1000 nM (sheet 'Samples'), CATDS: 0.21575328371949701; n = 1.
For the next assay, the system named is BMPR1A. The note with it: read-out: apparent Kd; compound concentrations: 100 nM and 1000 nM (sheet 'Samples'), CATDS: 0.16431444601058101; n = 1.
Another assay relates to CAMK4. Particulars: read-out: apparent Kd; compound concentrations: 100 nM and 1000 nM (sheet 'Samples'), CATDS: 0.11933253309467701; n = 1.
The subject of the next assay is EGFR. The note with it: read-out: apparent Kd, n = 1.
A further assay deals with ILK. The note with it: read-out: apparent Kd; compound concentrations: 100 nM and 1000 nM (sheet 'Samples'), CATDS: 0.116106966266716; n = 1.
Another assay has as its system OPA1. Particulars: read-out: apparent Kd; compound concentrations: 100 nM and 1000 nM (sheet 'Samples'), CATDS: 0.52668483019397605; n = 1.
Another assay has as its system AGPS. Particulars: read-out: apparent Kd; compound concentrations:100 nM and 1000 nM (sheet 'Samples'); n = 1.
The subject of the next assay is TGFBR1. The note with it: read-out: apparent Kd; compound concentrations:100 nM and 1000 nM (sheet 'Samples'); n = 1.
For another assay, the system named is AGK. Particulars: read-out: apparent Kd, n = 1.
For another assay, the system named is HSP90B1. Particulars: read-out: apparent Kd; compound concentrations:100 nM and 1000 nM (sheet 'Samples'); n = 1.
The next assay concerns MTHFD1. Particulars: read-out: apparent Kd; compound concentrations:100 nM and 1000 nM (sheet 'Samples'); n = 1.
Setting [1] is: compound concentrations:100 nM and 1000 nM (sheet 'Samples').

Read-outs that look alike come from different tables or passages of the source.

As to `O=C(Nc1n[nH]c2nc(-c3ccc(O)cc3)c(Br)cc12)C1CC1` [SB-725317], the potency estimated from few doses with ADRBK1 (setting [1]) is 1950 nM; in the assay with AKT2 (setting [1]), 2420 nM; with EIF2AK1, 517 nM; with GSK3A, 12.9 nM; in the assay with GSK3B, 43.1 nM; in the assay on PIM2, 768 nM. In addition, the potency estimated from few doses was 1610 nM with PRKAG1 and 1840 nM with TAOK1.
Turning to `O=C(Nc1n[nH]c2nc(-c3ccco3)c(Br)cc12)C1CC1` [SB-739452], the potency estimated from few doses in the assay on ADK (CATDS: 1) was 1720 nM.
Regarding `O=C(Nc1cccc(-c2nn3ccccc3c2-c2ccnc(Nc3cccc(C(F)(F)F)c3)n2)c1)c1c(F)cccc1F` [GSK292658A], the potency estimated from few doses is 1330 nM in the assay with ADK (CATDS: 0.51902262396373799); 1540 nM with COX5A (compound concentrations: 100 nM and 1000 nM (sheet 'Samples'), CATDS: 0.48232246819666902).
In the case of `Cc1nc(Nc2cnn(C3CCNCC3)c2)nc2c1N(C)C(=O)c1cc3ccccc3cc1N2C` [HTH-01-015], the potency estimated from few doses in the assay on AKT1 (CATDS: 0.123501580073808) is 1310 nM; in the assay with AKT2 (compound concentrations: 100 nM and 1000 nM (sheet 'Samples'), CATDS: 0.10314044451286999) it was 1870 nM; in the assay with MAP2K1, 2060 nM; in the assay on MAP2K2 (CATDS: 0.112091584059978), 1580 nM; with NCL it was 1470 nM; in the assay with PIK3C3 (CATDS: 0.115592517664726), 1480 nM. Moreover, the potency estimated from few doses with PIK3CB was 1080 nM; with PYGL, 2120 nM; in the assay on TAOK3 it was 1760 nM.
Turning to `O=C1N=C(N[C@H](CO)Cc2ccccc2)S/C1=C\c1ccc2ncccc2c1` [RO4503319-000], the potency estimated from few doses in the assay with AKT2 (compound concentrations: 100 nM and 1000 nM (sheet 'Samples'), CATDS: 0.16502460627676999) was 2470 nM; in the assay with CDC42, 1290 nM; with DCTPP1, 1330 nM; in the assay with DJA1, 1350 nM; with IRAK4 it was 1810 nM.
Take `Cc1cccc(Nc2ncc(-c3ccccc3)o2)c1` [GW632046X]: the potency estimated from few doses with ADRBK1 (compound concentrations: 100 nM and 1000 nM (sheet 'Samples'), CATDS: 0.18601551584516901) is 1420 nM; in the assay with FLT3, 26.1 nM; in the assay with NNT (compound concentrations: 100 nM and 1000 nM (sheet 'Samples'), CATDS: 0.20642475044215899), 1000 nM; in the assay with PDGFRB, 873 nM.
In the case of `Cl.O=C(Nc1cccc(-c2nn3ncccc3c2-c2ccnc(Nc3cccnc3)n2)c1)c1c(F)cccc1F` [GSK312879A], the potency estimated from few doses is 1640 nM in the assay with AKT1 (CATDS: 0.123574579018809); 841 nM in the assay on BMPR1A; 1800 nM in the assay with CAMK4; 2310 nM with EGFR (compound concentrations: 100 nM and 1000 nM (sheet 'Samples'), CATDS: 0.109679225268286); 1950 nM in the assay on ILK; 116 nM with OPA1. The potency estimated from few doses in the assay on PIK3C3 (CATDS: 0.14677884590005799) is 1070 nM.
Consider `Fc1ccc(-c2cc(-c3c[nH]nc3-c3ccccn3)ccn2)cc1` [GW680975X], for which the potency estimated from few doses with AGPS was 1790 nM; in the assay with COX5A (setting [1]), 132 nM; with TGFBR1 it was 960 nM.
With `Cc1ccc(S(=O)(=O)Nc2ccc(Nc3nccc(Nc4cccc5[nH]ncc45)n3)cc2)cc1` [GSK581271A], the potency estimated from few doses was 1530 nM with AGK (compound concentrations: 100 nM and 1000 nM (sheet 'Samples'), CATDS: 0.56358245780801897); 2420 nM with MAP2K2 (CATDS: 0.44930961839154798).
For `CS(=O)(=O)CCNCc1ccc(-c2ccc3ncnc(Nc4ccc(OCc5ccccc5)c(Cl)c4)c3c2)o1.Cl` [GW574783B_PKIS1], the potency estimated from few doses is 1950 nM in the assay with AGK (setting [1]); 156 nM in the assay on EGFR (setting [1]); 1710 nM in the assay with HSP90B1; 1950 nM in the assay on MTHFD1; 1200 nM in the assay on NNT (setting [1]).
